Experimental data taken from the supplement of paper PMC3334620.
The full ranking holds about 33,000 sequences; the median of “E-score (-0.5 to 0.5)” is about -0.021, and the highest 2% start at about 0.32. The entries come from a sample that favours the highest values as a whole.

Target: T1, Zap1 (UniProt P47043)
T1 sequence: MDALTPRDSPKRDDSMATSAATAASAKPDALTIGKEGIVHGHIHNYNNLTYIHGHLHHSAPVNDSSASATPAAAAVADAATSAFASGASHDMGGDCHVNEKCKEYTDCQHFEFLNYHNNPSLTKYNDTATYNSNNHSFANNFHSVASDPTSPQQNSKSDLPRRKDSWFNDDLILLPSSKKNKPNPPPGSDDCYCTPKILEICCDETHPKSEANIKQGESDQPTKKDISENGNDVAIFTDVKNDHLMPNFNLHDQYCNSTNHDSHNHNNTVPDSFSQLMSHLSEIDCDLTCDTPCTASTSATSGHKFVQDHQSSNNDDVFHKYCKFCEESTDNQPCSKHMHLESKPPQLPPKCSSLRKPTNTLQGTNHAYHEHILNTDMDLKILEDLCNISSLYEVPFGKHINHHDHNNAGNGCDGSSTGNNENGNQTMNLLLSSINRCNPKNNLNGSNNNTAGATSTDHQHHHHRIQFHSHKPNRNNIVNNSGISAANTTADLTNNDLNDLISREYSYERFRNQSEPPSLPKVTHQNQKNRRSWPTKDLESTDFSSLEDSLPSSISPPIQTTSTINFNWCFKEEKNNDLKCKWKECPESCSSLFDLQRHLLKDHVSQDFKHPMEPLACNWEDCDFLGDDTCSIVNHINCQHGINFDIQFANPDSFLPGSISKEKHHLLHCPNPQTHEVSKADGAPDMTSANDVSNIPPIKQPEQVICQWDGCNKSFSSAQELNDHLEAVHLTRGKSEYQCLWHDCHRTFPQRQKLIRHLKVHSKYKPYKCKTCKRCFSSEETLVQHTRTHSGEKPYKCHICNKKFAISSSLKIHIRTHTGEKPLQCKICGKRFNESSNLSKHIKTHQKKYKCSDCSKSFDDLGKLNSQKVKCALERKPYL
Experiment: PBM E-score (8-mer binding enrichment) (E-score (-0.5 to 0.5)); higher = stronger / more preferred TF binding
Settings: protein concentration: 200 nM; construct: GST-full length
Summary of the method: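 Full-length yeast transcription factors or their DNA-binding domains, GST-tagged and expressed with PURExpress, were applied at about 100-200 nM to universal all-10-mer Agilent arrays. These arrays had been made double-stranded by primer extension on fresh or once-stripped slides. Detection used fluorescent anti-GST, normalisation used masliner, and E-scores for ungapped eight-base words pooled with reverse complements came from the Universal PBM Analysis Suite.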

Sequence | PBM E-score
AACCAACA | 0.254
CAACGCGC | 0.0876
AGTTATAC | 0.104
CGACGCTC | 0.0879
CGGGGTAC | 0.316
CAAGGAGC | -0.24
CTGACCTC | 0.194
AACCCAAA | 0.35
CACGGGTA | 0.237
ACCCTCGC | 0.267
CCCCGTAA | 0.16
ATAACCGC | 0.459
AATCCCGA | 0.0192
CCGGTTAG | 0.159
AGCGACGC | -0.162
AACCCTTG | 0.444
CACTCTGG | -0.151
AACCTTCC | 0.21
AACCTAGG | 0.232
AGTTGTAC | 0.146
AAGGTACC | 0.445
ACCAATCG | 0.0293
GGGGCTTA | -0.25
ACGGGTCA | 0.223
GCGCATGA | -0.185

Sequence | PBM E-score
ATACCCGC | 0.314
AACCTTCG | 0.305
GGGTACAC | 0.141
CCCCCCAA | -0.371
GGAGGTAA | 0.289
AATGACCT | 0.393
CGTTGGTC | -0.0765
AGACCTCA | 0.0826
GCTCTTGA | -0.213
CTGTGGAA | -0.0936
GCACTGAA | -0.136
AGAGATTA | -0.0587
GCTTTGCC | -0.379
AGAGACCA | 0.121
AGTAATAT | 0.178
CCCCCTAA | -0.277
ACATAACG | 0.0512
GCCCAACC | -0.0373
GAAGGGTC | 0.211
GAGAGCTA | -0.305
CCCCTTTA | -0.00689
GAGTTATA | 0.142
AACCAGAT | 0.142
AACGGTTA | 0.397
GTGGGGTA | 0.368

Sequence | PBM E-score
AGGATCTG | -0.242
CAGGCTAG | -0.141
AACAGGGC | -0.0745
GAGGTTAA | 0.429
TGCTCGAA | -0.0246
GTAACAAC | 0.234
CACCCGGG | 0.129
ACCAGGGT | 0.358
AATTCGAG | -0.131
AAGAGCAG | -0.247
TACCCTCA | 0.312
AACCCTAT | 0.441
CACCCTTC | 0.135
ATGTAACC | 0.395
AATAAGGA | -0.00733
ATGGCCAC | 0.185
ATTGACTG | -0.136
AGGGTGTC | 0.304
AGGTTATG | 0.475
GGTGGTGA | 0.23
CGGCGCAG | -0.253
CCACCTTA | 0.342
AGATTAAA | 0.2
AAAATGTG | -0.0329
CGTGAGGA | -0.201

Sequence | PBM E-score
AGCCTCTA | -0.101
CTTAAGGA | 0.119
GCTGAGAA | -0.156
AGATACCA | 0.137
GACACACA | 0.028
TATTAGAA | 0.159
CAGGCGAC | -0.117
CCTTAACC | 0.438
GATGGTAA | 0.171
ATCCAACG | -0.139
ACCTTGGG | 0.327
GGTCATGA | 0.346
ATGGTACC | 0.392
GGAAGGCA | -0.191
CTCCTTCA | -0.168
AACAACAC | 0.151
CACCCTGA | 0.162
CCGGTTAC | 0.398
GAGAGCAC | -0.00012
CAGTAGGA | -0.247
AACCCAAG | 0.346
ACCTCGTA | 0.189
CCCATAAC | 0.355
CGGTTAAA | 0.328
ACTCGAGG | 0.0452

Sequence | PBM E-score
ACCGCAAT | 0.319
TCCCTACA | -0.0805
ATGTGAAG | -0.00714
AGAGAATC | -0.152
CACCTTAC | 0.148
AGGTCAAC | 0.118
AAATAACC | 0.42
GGTTACCA | 0.468
CACTGGCG | -0.0169
ACAACCGG | 0.194
CCGCGCGG | 0.332
ACGTCGCA | -0.0322
ATTGAATG | 0.113
ACCGGTTA | 0.372
ATACCCCA | 0.383
ACGTAAGC | -0.186
ACACTTAT | -0.101
ACTATGAT | -0.00467
AAGCAATG | 0.0748
TTCTTCAA | 0.0925
CGAGGTGA | 0.239
CTGACCCA | -0.11
AGAACCAT | 0.184
GACCCAAA | 0.299
AGGGGTAG | 0.312

Sequence | PBM E-score
AGCATTTG | -0.00877
AACTAAGA | 0.0908
CAGGGTAG | 0.306
CGCAAACC | 0.0968
GTATCCAA | 0.0926
ATAGGGTC | 0.272
ACGGGTCG | 0.116
CCTTGACG | 0.115
CGTTACAC | 0.0157
ACTAGAGG | -0.0174
CGTTACCA | 0.31
AAGAGCTA | -0.0268
CAGATTAA | 0.118
AAGGGTCC | 0.274
GATAACTA | 0.231
AGACTGGG | -0.141
AACCCGAA | 0.327
CACCGCGA | 0.0268
GAAGCCCC | -0.272
GGTACTCA | 0.329
AGAGCTAC | -0.184
GGTCACAA | 0.393
AAAACCAT | 0.283
CGAGGGTC | 0.245
CGTCAGTC | -0.206

Sequence | PBM E-score
GCCCTGCA | -0.195
CAGCAGCA | -0.198
CGCAACCA | 0.283
GACCAGTA | 0.0618
CGACAACC | 0.339
CCCTCGAG | 0.159
CGTTTGGA | 0.0241
ACACTGAA | 0.111
GGGGTGAC | 0.337
GACTGAAC | -0.199
GAGGTAGC | 0.0662
CACAACCC | 0.414
AGCACCCG | 0.125
GCAGTAAA | 0.104
GGTTGTAC | 0.336
CACCCTTA | 0.269
ACTGCACT | -0.149
AAACCCTA | 0.423
AGCCTTTC | -0.185
AAGTCACA | -0.034
GAGGGCAA | -0.0412
AACCCACC | 0.343
